An excerpt weighted towards active compounds, which were near 19% of everything screened.
Lassa entry inh – blocks Lassa virus binding to or entry into cells; Potency, µM (titrated, usually from 37.9 µM), without a hit: at the highest dose activity change, negative = inhibition, usual class: inhibitors; Lassa virus pseudotype entry inhibition, cell reporter; actives 1.2% (n = 300,000); calls by dose curve; tested in HEK293 cells; further: potency means the concentration at half of the fitted maximal effect; on the % scale 0 is the no-effect control and ±100 the full control effect; nearly all actives have a fitted effect of over 50% in size
Pf growth 48h – P. falciparum growth inhibition at 48 hours (one generation). P. falciparum luciferase growth in erythrocytes, 48 h. Potency, µM (doses to about 28.7 µM), for the others: top-dose activity change, negative = inhibition, usual class: inhibitors. actives 5.9% (n = 310,000); further: potency means the concentration at half of the fitted maximal effect; on the % scale 0 is the no-effect control and ±100 the full control effect
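Firefly luciferase activity from engineered P. falciparum reports growth; inhibitors lower the luminescent signal. Cultures contained 2% hematocrit erythrocytes at 0.1% final parasitemia.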
MARV entry inh – inhibitors of Marburg virus binding or cell entry | Marburg virus pseudotyped entry inhibition, cell reporter | Potency, µM (highest dose often 37.8 µM), for the others: top-dose activity change, negative = inhibition, hits mostly inhibitors | actives 1.8% (n = 300,000); calls by dose curve; tested in HEK293 cells; further: potency means the concentration at half of the fitted maximal effect; on the % scale 0 is the no-effect control and ±100 the full control effect
Pf growth 96h – P. falciparum growth inhibition at 96 hours; AID 504834; actives 6.9% (n = 320,000); P. falciparum luciferase reporter growth, 96 h; Potency, µM (titrated, usually from 28.7 µM), for the others: top-dose activity change, negative = inhibition, actives largely listed as inhibitors; further: potency means the concentration at half of the fitted maximal effect; on the % scale 0 is the no-effect control and ±100 the full control effect
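Two parasite generations (96 h, 37 C, 5% CO2) of compound exposure in infected erythrocytes (0.05% parasitemia, 2% hematocrit). Luciferase-reporter P. falciparum; decreased luminescence indicates inhibited growth, aimed at apicoplast-acting delayed death.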
Shiga toxin inh – blocks Shiga toxin action in Vero cells | AID 2315 | Vero cells, Shiga toxin protein synthesis inhibition reporter | actives 9.2% (n = 290,000) | inhibition, % at 38.7 µM; in the data active means inhibition mostly above about 28%, no sharp cut-off; inactive means mostly below about 43%; further: 0% is about no effect
Cycloheximide cs – counter-screen for Shiga toxin inhibitors: cycloheximide protein synthesis inhibition | cell reporter, cycloheximide protein synthesis inhibition counterscreen | AID 2314 | max response, % | actives 12% (n = 300,000); in the data active means max response mostly above about 13%, no sharp cut-off; inactive means mostly below about 14%; further: read at 38.3 µM for the half of the compounds with a filed dose; 0% is about no effect
Starred values were filed as active, the others as inactive; [ ] = remark or other dose. Unless noted, the call rests on the fitted dose curve; in most records, active means well fitted inhibition curve with a large enough effect; inconclusive means small, poorly fitted or top-dose-only effect, or another doubt; inactive means no such curve, though single readings can be large or run the other way.

How did Cc1cccc(N(CC(=O)N2CCCCCC2)S(C)(=O)=O)c1C do in these assays?
Pf growth 48h: 0%; Pf growth 96h: 0%; Shiga toxin inh: 6; Cycloheximide cs: -1

How did Cc1ccc(-n2c(N)c(Br)c(=O)[nH]c2=O)cc1C do in these assays?
Lassa entry inh: 25%[46.1 µM]; Pf growth 48h: -16%; MARV entry inh: 10%[46.1 µM]; Pf growth 96h: inconclusive; Shiga toxin inh: 27; Cycloheximide cs: -5

Results for O=C(CSc1nnc2c(Cl)cc(Cl)cn12)N1CCN(S(=O)(=O)c2ccccc2)CC1 ?
Lassa entry inh: 0%; Pf growth 48h: inconclusive; MARV entry inh: inconclusive; Pf growth 96h: inconclusive; Shiga toxin inh: -6; Cycloheximide cs: -4

How did CCCNc1nc(C)nc2c1cnn2CCc1ccccc1 do in these assays?
Lassa entry inh: 15%; MARV entry inh: 23%; Pf growth 96h: -27%; Shiga toxin inh: 48; Cycloheximide cs: 19*

What do the screens show for `CCOC(=O)NNc1ccc2nonc2c1[N+](=O)[O-]`?
Lassa entry inh: inconclusive; Pf growth 48h: inconclusive; MARV entry inh: 11µM*; Pf growth 96h: inconclusive; Shiga toxin inh: -6; Cycloheximide cs: -1

What do the screens show for `CN(C(=O)COc1cc(=O)n(C)c2ccccc12)c1ccc(Br)cc1`?
Pf growth 48h: inconclusive; MARV entry inh: -3%; Pf growth 96h: 10µM*; Shiga toxin inh: -5; Cycloheximide cs: 5

Results for Cc1ccc(-n2nnnc2-c2cnn(-c3ccc(F)cc3)c2C(F)(F)F)cc1 ?
Lassa entry inh: 15µM*; Pf growth 48h: inconclusive; MARV entry inh: inconclusive; Pf growth 96h: inconclusive; Shiga toxin inh: -4; Cycloheximide cs: 4

How did O=Cc1cn(CC(=O)N2CCOCC2)c2ccccc12 do in these assays?
Lassa entry inh: 3%; Pf growth 48h: -12%; MARV entry inh: -11%; Pf growth 96h: 4%; Shiga toxin inh: -7; Cycloheximide cs: -4

How did COCCCNC1=C(Cl)C(=O)c2ccccc2C1=O do in these assays?
Lassa entry inh: 25%[46.1 µM]; Pf growth 48h: 4.1µM*; MARV entry inh: -22%[46.1 µM]; Pf growth 96h: 2.3µM*; Shiga toxin inh: 49*; Cycloheximide cs: 33*

How did NC(=O)CC(NC(=O)Cc1ccc(Br)cc1)c1ccc(NCCN2CCCCC2)c([N+](=O)[O-])c1 (centres undefined) do in these assays?
Pf growth 48h: 29%; Pf growth 96h: 0.01µM*; Shiga toxin inh: 1; Cycloheximide cs: 2

Results for Cc1ccc(C)c(C(=O)C(C)OC(=O)CN2C(=O)NC3(CC(C)CC(C)(C)C3)C2=O)c1 (centres undefined) ?
Lassa entry inh: 3%; Pf growth 48h: 0%; MARV entry inh: -22%; Pf growth 96h: -13%; Shiga toxin inh: -2; Cycloheximide cs: -2

How did CCC1(c2ccccc2)NC(=O)N(CC(=O)N(C)CC(=O)Nc2cccc(F)c2)C1=O (centres undefined) do in these assays?
Lassa entry inh: 2%; Pf growth 48h: 2%; MARV entry inh: 0%; Pf growth 96h: 40%; Shiga toxin inh: 25; Cycloheximide cs: -5

Results for COc1ccc(Cc2nc3ccc(C(=O)N4CCOCC4)cc3o2)cc1 ?
Lassa entry inh: -20%; Pf growth 48h: 3%; MARV entry inh: -11%; Pf growth 96h: inconclusive; Shiga toxin inh: active; Cycloheximide cs: 68*

How did O=C(O)CCCCCn1c(SCc2cc(=O)n3cc(Cl)ccc3n2)nc2ccsc2c1=O do in these assays?
Lassa entry inh: 1%; Pf growth 48h: inconclusive; MARV entry inh: 0%; Pf growth 96h: 11%; Shiga toxin inh: 16; Cycloheximide cs: -3

How did CN(CC(=O)Nc1n[nH]c(=S)s1)S(=O)(=O)c1cccc2cccnc12 do in these assays?
Pf growth 48h: -5%; Pf growth 96h: 5.2µM*; Shiga toxin inh: -7; Cycloheximide cs: -5

Results for CCOC(=O)Nc1ccc(S(=O)(=O)N2CCOCC2)cc1 ?
Lassa entry inh: -1%; Pf growth 48h: 37%; MARV entry inh: 10%; Pf growth 96h: 2%; Shiga toxin inh: -2; Cycloheximide cs: 3

How did COc1cc(-c2oc3cc(O)cc(O)c3c(=O)c2O[C@@H]2O[C@H](CO)[C@@H](O)[C@H](O)[C@H]2O)ccc1O do in these assays?
Shiga toxin inh: 16; Cycloheximide cs: -2

Results for CCOc1ccc2nc(NC(=O)COC)sc2c1 ?
Lassa entry inh: inconclusive; Pf growth 48h: 180%; MARV entry inh: inconclusive; Pf growth 96h: 29%; Shiga toxin inh: 114; Cycloheximide cs: 34*

What do the screens show for `O=C(CSc1ncnc2c1oc1ccccc12)Nc1cccc(Cl)c1`?
Lassa entry inh: 18%; Pf growth 48h: -20%; MARV entry inh: inconclusive; Pf growth 96h: 9%; Shiga toxin inh: 49; Cycloheximide cs: 9.2*

What do the screens show for `O=C(Cc1ccccc1)Nc1ccc2[nH]ncc2c1`?
Pf growth 48h: inconclusive; Pf growth 96h: inconclusive; Shiga toxin inh: 23; Cycloheximide cs: 21*

Results for O=C(O)Cn1c(=O)c(-c2ccccc2)nc2ccccc21 ?
Lassa entry inh: 8%[46.1 µM]; Pf growth 48h: 13%; MARV entry inh: 26%[46.1 µM]; Pf growth 96h: 7.4µM*; Shiga toxin inh: -4; Cycloheximide cs: 4

Results for CCC(NC(=O)Cc1cccs1)c1ccccc1 (centres undefined) ?
Lassa entry inh: -9%[46.1 µM]; Pf growth 48h: 3%; MARV entry inh: inconclusive; Pf growth 96h: 5.9µM*; Shiga toxin inh: -9; Cycloheximide cs: 2

How did COc1ccc2cc3c(N)nn(C(=O)c4ccccc4Cl)c3nc2c1 do in these assays?
Lassa entry inh: inconclusive; Pf growth 48h: 8.3µM*; MARV entry inh: -28%[46.1 µM]; Pf growth 96h: inconclusive; Shiga toxin inh: -16; Cycloheximide cs: -1

Results for CC(C)C1NC(=S)N(C2CCCCC2)C1=O (centres undefined) ?
Lassa entry inh: inconclusive; Pf growth 48h: -12%; MARV entry inh: 10%; Pf growth 96h: 30%; Shiga toxin inh: -15; Cycloheximide cs: -6

Results for O/N=C(/Cc1ccccn1)c1ccccc1 ?
Lassa entry inh: -7%; Pf growth 48h: -6%; MARV entry inh: 0%[46.1 µM]; Shiga toxin inh: -20; Cycloheximide cs: 10

Results for Cc1cccc(N(C(=O)CNC(=O)c2cccs2)C(C(=O)NC2CCCC2)c2ccncc2)c1 (centres undefined) ?
Lassa entry inh: 4%; Pf growth 48h: 5%; MARV entry inh: -9%[46.1 µM]; Pf growth 96h: -15%; Shiga toxin inh: -7; Cycloheximide cs: -4

What do the screens show for `Cn1c(CNC(=O)c2ccco2)nnc1SCC(=O)N1CCN(c2ccccc2F)CC1`?
Lassa entry inh: 23%[46.1 µM]; Pf growth 48h: inconclusive; MARV entry inh: -12%[46.1 µM]; Pf growth 96h: inconclusive; Shiga toxin inh: -19; Cycloheximide cs: 9

What do the screens show for `O=C(NCCCN1CCCC1=O)c1cccc(S(=O)(=O)Nc2ccc(F)cc2)c1`?
Lassa entry inh: -10%; Pf growth 48h: inconclusive; MARV entry inh: 16%; Pf growth 96h: 13µM*

How did Cc1cc(NC(=O)Nc2ccccc2F)ccc1Br do in these assays?
Lassa entry inh: inconclusive; Pf growth 48h: 427%; MARV entry inh: inconclusive; Pf growth 96h: inconclusive; Shiga toxin inh: 77*; Cycloheximide cs: 55*

What do the screens show for `Cc1cc(C)cc(N2C(=O)NC(=O)/C(=C/c3cccn3-c3ccc(Cl)cc3)C2=O)c1`?
Lassa entry inh: inconclusive; Pf growth 48h: 17%; MARV entry inh: inconclusive; Pf growth 96h: 43%; Shiga toxin inh: 7; Cycloheximide cs: 0

Screens (PubChem)
